Inconclusive results are not listed. Activity calls are given as the source filed them. Unless noted, calls follow the shape of the dose curve; as a rule, active = well fitted curve in the direction sought with a large enough effect in the repeat runs; inconclusive = weak or mixed curves; inactive = no such curve, though single readings can be large; an effect the other way counts as inactive or inconclusive.
Assays:
[1] = qHTS assay for small molecule agonists of the p53 signaling pathway (AID 651631; calls by dose curve; also: nearly all actives have a fitted effect of over 15% in size)
Method in brief: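 Fluorescence intensity from cleaved LiveBLAzer B/G substrate (2 h, room temperature) served as the signal. Beforehand, HCT-116 reporter cells bearing p53 response elements were treated 16 h at 37 °C with DMSO-dissolved compounds.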

[2] = qHTS assay for small molecules that induce genotoxicity in human embryonic kidney cells expressing luciferase-tagged ATAD5 (AID 651632); also: nearly all actives have a fitted effect of over 15% in size
Method in brief: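 Cells were seeded at 2,000 per well, dosed with compound, and incubated 16 hr at 37C in 5% CO2. Luciferase activity was then quantified after a 30 min room-temperature incubation with Amplite.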

[3] = qHTS assay for small molecule agonists of the p53 signaling pathway - cell viability (AID 651633; calls by dose curve;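 also: p53RE-bla HCT reporter cells with a stable beta-lactamase p53 reporter; series mostly up to about 83 µM; nearly all actives have a fitted effect of over 30% in size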)
Method in brief: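 p53RE-bla cells, seeded at 4,000 per well and rested 5 h at 37 C/5% CO2, received compounds in DMSO for 16 h at 37 C. CellTiter-Glo was then added, and luminescence was read after 30 min at room temperature to gauge cytotoxicity.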

[4] = qHTS assay for small molecules that induce genotoxicity in human embryonic kidney cells expressing luciferase-tagged ATAD5 - cell viability (AID 651634; calls by dose curve; also: nearly all actives have a fitted effect of over 25% in size)
Method in brief: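 Cells (HEK293T, luciferase-tagged ATAD5) are seeded at 2,000 per well, dosed with compound or DMSO vehicle, and incubated 15.5 hr at 37C and 5% CO2. CellTiter-Fluor is added for 30 min before fluorescence is measured.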

[5] = qHTS assay for small molecule disruptors of the mitochondrial membrane potential - cell viability (AID 720634; calls by dose curve;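 also: human HepG2 liver cancer cells; series mostly up to about 83 µM; nearly all actives have a fitted effect of over 20% in size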)
Method in brief: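 Cytotoxicity was measured by ATP quantitation in HepG2 wells that had first been treated with compound for 1 hr and stained with m-MPI dye; CellTiter-Glo incubation was 30 min at room temperature.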

[6] = qHTS assay for small molecule disruptors of the mitochondrial membrane potential (AID 720635)
Method in brief: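 HepG2 cells (2,000/well) attached overnight at 37C, then took compound for 1 hr at 37C, 5% CO2. Mito-MPS dye was added for 30 min; fluorescence was read at 490/535 nm (monomers) and 540/590 nm (aggregates).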

[7] = qHTS assay to test for compound auto fluorescence at 535 nm (green) in HepG2 cells (AID 720675)
[8] = qHTS assay to test for compound auto fluorescence at 460 nm (blue) in HEK293 cells (AID 720678)
Method in brief: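 Auto fluorescence in the blue band was quantified as triamterene equivalency. HEK293 cells were seeded at 2,000/well, dosed after a 4-5 hr attachment, and kept overnight at 37C before the 405/460 nm reading.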

[9] = qHTS assay to test for compound auto fluorescence at 590 nm (red) in HEK293 cells (AID 720679)
Method in brief: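 Autofluorescence equivalency to Rose Bengal sodium, 540/590nm, in HEK293 cells exposed overnight to 23 nL compound per well.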

[10] = qHTS assay to test for compound auto fluorescence at 535 nm (green) in HEK293 cells (AID 720680)
[11] = qHTS assay to test for compound auto fluorescence at 460 nm (blue) in HEK293 cell free culture (AID 720681)
Method in brief: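 Test compounds were pinned into cell-free culture medium (DMEM with 10% FBS) and fluorescence was read directly at Ex/Em 405/460 nm. Signals were expressed as fluorescence equivalents of triamterene, with DMSO vehicle as control.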

[12] = qHTS assay to test for compound auto fluorescence at 535 nm (green) in HEK293 cell free culture (AID 720682)
Method in brief: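 Intrinsic compound fluorescence is measured in culture medium containing 10% FBS, with excitation at 485 nm and detection at 535 nm, referenced to fluorescein.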

[13] = qHTS assay to test for compound auto fluorescence at 590 nm (red) in HEK293 cell free culture (AID 720683)
Method in brief: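 Tox21 10K library compounds were pinned into cell-free DMEM with 10% FBS and fluorescence was read at excitation 540 nm. Activity is expressed as Rose Bengal sodium equivalency.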

[14] = qHTS assay to test for compound auto fluorescence at 590 nm (red) in HepG2 cell free culture (AID 720684)
Method in brief: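 Ex 540 / Em 590 nm read of compound in cell-free MEM (10% FBS). Rose Bengal sodium reference.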

[15] = qHTS assay to test for compound auto fluorescence at 460 nm (blue) in HepG2 cell free culture (AID 720685)
Method in brief: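 Cell-free plates of MEM plus 10% FBS received 23 nL compound or DMSO vehicle; blue-channel (405/460 nm) intensity scored against triamterene as reference fluorophore.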

[16] = qHTS assay to test for compound auto fluorescence at 535 nm (green) in HepG2 cell free culture (AID 720686)
[17] = qHTS assay to test for compound auto fluorescence at 460 nm (blue) in HepG2 cells (AID 720687)
Method in brief: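 Cells (2,000/well in MEM with 10% FBS) attached overnight at 37 C, then were exposed to compound or DMSO for 1 hr at 37 C, 5% CO2. Fluorescence read at Ex/Em 405/460 nm, expressed as triamterene-equivalent signal.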

[18] = qHTS assay to test for compound auto fluorescence at 590 nm (red) in HepG2 cells (AID 720674)
Method in brief: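 Intrinsic compound fluorescence in the red window (Ex/Em 540/590 nm) is measured in attached HepG2 cells exposed for 1 hr, DMSO vehicle as baseline, benchmarked to Rose Bengal sodium.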

[19] = target: Glucocorticoid receptor (Homo sapiens) (UniProt P04150); assay: qHTS assay to identify small molecule agonists of the glucocorticoid receptor (GR) signaling pathway (AID 720691; active = well fitted activation curve with a large enough effect in the signal ratio in the repeat runs, not every such curve was filed as active; the % refers to the signal ratio)
Sequence of Glucocorticoid receptor (Homo sapiens) (P04150 whole entry, looked up): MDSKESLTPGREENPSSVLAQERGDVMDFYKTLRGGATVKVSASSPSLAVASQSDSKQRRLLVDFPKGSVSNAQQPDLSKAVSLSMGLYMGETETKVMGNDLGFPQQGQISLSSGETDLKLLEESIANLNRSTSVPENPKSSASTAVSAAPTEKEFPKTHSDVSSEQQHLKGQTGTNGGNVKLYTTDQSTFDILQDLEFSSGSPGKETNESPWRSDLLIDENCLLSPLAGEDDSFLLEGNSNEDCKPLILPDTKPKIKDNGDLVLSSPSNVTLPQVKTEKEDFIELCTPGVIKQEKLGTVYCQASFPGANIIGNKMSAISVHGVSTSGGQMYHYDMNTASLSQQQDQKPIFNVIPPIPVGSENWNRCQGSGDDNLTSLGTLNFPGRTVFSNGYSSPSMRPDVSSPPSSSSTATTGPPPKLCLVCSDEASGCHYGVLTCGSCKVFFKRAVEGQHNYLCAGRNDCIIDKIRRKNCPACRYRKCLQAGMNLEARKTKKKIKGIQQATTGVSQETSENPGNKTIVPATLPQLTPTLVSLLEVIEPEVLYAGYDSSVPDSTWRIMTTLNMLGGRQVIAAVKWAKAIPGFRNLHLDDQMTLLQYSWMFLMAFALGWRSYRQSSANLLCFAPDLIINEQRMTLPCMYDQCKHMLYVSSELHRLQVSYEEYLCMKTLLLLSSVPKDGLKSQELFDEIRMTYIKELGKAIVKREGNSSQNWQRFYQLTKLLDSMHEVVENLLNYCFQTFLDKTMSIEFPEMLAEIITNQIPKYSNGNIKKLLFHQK
Method in brief: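 Steps: seed GR-bla HeLa cells, incubate 4 h at 37 C/5% CO2; pin-transfer DMSO-dissolved compounds; incubate 18 h at 37 C; add LiveBLAzer B/G FRET substrate; after 2 h at room temperature, measure fluorescence.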

[20] = target: Glucocorticoid receptor (Homo sapiens) (UniProt P04150); assay: qHTS assay to identify small molecule antagonists of the glucocorticoid receptor (GR) signaling pathway (AID 720692; active = well fitted inhibition curve with a large enough effect in the signal ratio in the repeat runs, not every such curve was filed as active; the % refers to the signal ratio)
Method in brief: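 Antagonism was scored as loss of dexamethasone-driven (5 nM final) reporter signal in HeLa cells bearing a glucocorticoid response element–beta-lactamase construct, after 18 h compound exposure at 37 C and 2 h FRET substrate loading.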

Measured: Potency

CC1(C)CC(=O)CC(C)(C)N1[O]
not listed: [18] | [19] | [20]
inactive: all other assays above

N#CC(C#N)=Cc1ccc(O)c(O)c1
not listed: [6] | [8] | [19] | [20]
inactive: all other assays above

C=CCc1ccccc1O
not listed: [6] | [18]
inactive: all other assays above

C=C(Cl)Cl
inactive: all assays above

COC(=O)Cc1ccccc1
not listed: [6] | [13]
inactive: all other assays above

CC(Oc1cccc(Cl)c1)C(=O)O (stereo unspecified)
not listed: [5] | [6] | [18] | [19]
inactive: all other assays above

CCCBr
not listed: [3] | [6] | [18] | [19]
inactive: all other assays above

CCCCCCCCCCCCCCCl
not listed: [6] | [18] | [19]
inactive: all other assays above

CC(C)CCON=O
not listed: [5] | [6] | [13]
inactive: all other assays above

CC(Cc1ccccc1)NCc1ccccc1Cl (stereo unspecified)
not listed: [6] | [8] | [13] | [18]
inactive: all other assays above

O=C(O)C(F)(F)C(F)(F)C(F)(F)C(F)(F)C(F)(F)F
not listed: [6] | [18]
inactive: all other assays above

COc1ccc2c(c1OC)C(=O)O[C@H]2[C@@H]1c2cc3c(cc2CCN1C)OCO3
not listed: [5] | [13] | [19] | [20]
inactive: all other assays above

CCC(C)Cl (stereo unspecified)
not listed: [5] | [8] | [19]
inactive: all other assays above

CCCC1CCCCN1 (stereo unspecified)
not listed: [5] | [18] | [19] | [20]
inactive: all other assays above

OCCSSCCO
not listed: [3] | [5] | [6] | [18]
inactive: all other assays above

NC(=S)c1c(Cl)cccc1Cl
not listed: [2] | [3] | [4] | [6] | [8] | [13]
inactive: all other assays above

Cc1nc2ccccc2c(=O)n1-c1ccccc1Cl
not listed: [3] | [6]
inactive: all other assays above

Reference: PubChem BioAssay (Tox21)
